About 6,000 (1.7%) of roughly 350,000 compounds were called active. Inconclusive results (about 5%) are left out. The sample as a whole holds a higher share of actives than the screen did. A number with no mark means an inactive call. No stated cut-off is given here; in the data, active means CPE inhibition above about 20% (passing the limit was not always enough); inconclusive means no clear call, values can overlap the other calls; tested in BHK-21 cells.

The experiment can be described thus: protection of cells from dengue 2 killing – plate reader, single concentration, primary screen (AID 651640).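 Further: 0% = median of neutral control wells and 100% = median of positive control wells.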 Conditions: DENV2-infected cells, cytopathic effect rescue, at 9.99 µM, hits give high values. A general note: Damage to the host cells serves as the signal in cytopathic effect assays.
As to `O=C(NC(=S)Nc1ccc(Cl)cc1Cl)C1CC1`, the CPE inhibition is 86.2% (active).

Turning to `C/C=C/c1cnc2c(c1)C(=O)N([C@@H](C)CO)C[C@@H](C)[C@H](CN(C)C(=O)c1cnccn1)O2`, the CPE inhibition was -1.7%.

For the compound `CO[C@@H]1CN(C)C(=O)c2ccc(NS(C)(=O)=O)cc2OC[C@@H](C)N(C(=O)CC2CC2)C[C@@H]1C`, the CPE inhibition was -2.7%.

`COCc1cn(CC[C@@H]2CC[C@@H](NC(=O)Nc3ccc(C(F)(F)F)cc3)[C@H](CO)O2)nn1`: the CPE inhibition is 2.57%.

As to `COCC(=O)N(C)C[C@@H]1Oc2ncc(C#C[C@H](C)O)cc2C(=O)N([C@@H](C)CO)C[C@@H]1C`, the CPE inhibition was -2.59%.

Take `CN1c2ccc(-c3cccc(C#N)c3)cc2[C@@H]2[C@@H](CCN2C(=O)C2CCC2)[C@@H]1CO`: the CPE inhibition was -11%.

As to `C[C@H](CO)N1C[C@H](C)[C@H](CN(C)C(=O)Nc2ccc(C(F)(F)F)cc2)OCCCC[C@H](C)Oc2ccc(NC(=O)C3CCCCC3)cc2C1=O`, the CPE inhibition was 21.9% (active).

In the case of `Cc1cccc(-c2ccc([C@@H]3[C@H](CO)N4CCCCN(Cc5ccncc5)C[C@@H]34)cc2)c1`, the CPE inhibition was -6.55%.

Consider `CO[C@H]1CN(C)C(=O)c2cc(NC(=O)c3cnccn3)ccc2OC[C@@H](C)N(CC2CC2)C[C@@H]1C`, for which the CPE inhibition was 26.7% (active).

With `C[C@H](CO)N1C[C@H](C)[C@H](CN(C)CC2CCCCC2)Oc2ccc(NC(=O)C3CCCCC3)cc2C1=O`, the CPE inhibition was 0.912%.

For `Cc1nn(Cc2ccccc2)c(C)c1C(=O)NCCN1C(=O)S/C(=C\c2ccc(F)cc2)C1=O`, the CPE inhibition is -3.31%.

In the case of `COc1ccc(-c2cn[nH]c2-c2ccc(OC)cc2)cc1`, the CPE inhibition is 4.92%.

As for `O=C(NCC[C@H]1CC[C@@H](NC(=O)C2CCCCC2)[C@@H](CO)O1)c1ccc(F)cc1`, the CPE inhibition was 50.9% (active).

As for `Cc1ccccc1-c1ccc([C@@H]2[C@@H](CO)N3CCCCN(C(=O)Nc4cccc(F)c4)C[C@H]23)cc1`, the CPE inhibition was -1.69%.

As to `O=C(N[C@@H]1C=C[C@@H](CC(=O)N2CCOCC2)O[C@H]1CO)c1ccccn1`, the CPE inhibition is -8.41%.

With `Cc1nccn1-c1ccc(NC(=O)[C@H]2O[C@@H](n3ccc(=O)[nH]c3=O)[C@H](O)[C@@H]2O)cc1`, the CPE inhibition was 1.75%.

With `N#C[C@@H]1[C@@H](c2ccc(C#Cc3cccc(F)c3)cc2)[C@@H](CO)N1C(=O)C1CCC1`, the CPE inhibition was -2.98%.

On to `CCC(=O)Nc1ccc2c(c1)C(=O)N(C)C[C@H](OC)[C@H](C)CN(C(=O)c1ccccc1F)[C@@H](C)CO2`, for which the CPE inhibition is 23.7% (active).

For the compound `CNC(=O)C[C@H]1CC[C@H]2[C@@H](COc3ccc(NS(=O)(=O)c4ccc(F)cc4)cc3C(=O)N2C)O1`, the CPE inhibition was -4.93%.

In the case of `O=C(CSc1nc2ccccc2c(=O)n1-c1ccc(F)cc1)NC1CC1`, the CPE inhibition is -10.2%.

Consider `O=C(C[C@H]1C[C@H]2c3cc(NC(=O)Nc4ccc(F)cc4)ccc3O[C@H]2[C@H](CO)O1)NCC1CC1`, for which the CPE inhibition is -5.03%.

In the case of `CN1C(=O)c2cc(NC(=O)C3CCOCC3)ccc2OC[C@@H]2O[C@@H](CC(=O)NCC3CC3)CC[C@@H]21`, the CPE inhibition is -9.75%.

In the case of `COc1ccccc1CNC(=O)C[C@H]1CC[C@@H](NC(=O)CN(C)C)[C@@H](CO)O1`, the CPE inhibition is -1.02%.

In the case of `COCC(=O)N1CCC2(CC1)CN(C(=O)Nc1ccccc1F)[C@@H](CO)c1c2c2ccc(OC)cc2n1C`, the CPE inhibition was -0.316%.

For `COc1cc([C@H](Cc2ccccc2)NC(C)=O)oc(=O)c1`, the CPE inhibition was 23.5% (active).
